In the library only some 3.5% were active in any assay of this set; here they are far more common.
FBW7 activator: FBW7 E3 ligase activators, primary screen, biochemical, AlphaScreen, human; F-box/WD repeat-containing protein 7 (Homo sapiens), Q969H0; AlphaScreen FBW7–phospho-cyclin E peptide binding, activator screen; normalized activity (activation), % at 26.1 µM; 0.13% of 650,000 active; in the data active = normalized activity above about 1.9%;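 note: purified mutant Fbw7 with reduced substrate affinity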
Target sequence (Q969H0 whole entry, looked up): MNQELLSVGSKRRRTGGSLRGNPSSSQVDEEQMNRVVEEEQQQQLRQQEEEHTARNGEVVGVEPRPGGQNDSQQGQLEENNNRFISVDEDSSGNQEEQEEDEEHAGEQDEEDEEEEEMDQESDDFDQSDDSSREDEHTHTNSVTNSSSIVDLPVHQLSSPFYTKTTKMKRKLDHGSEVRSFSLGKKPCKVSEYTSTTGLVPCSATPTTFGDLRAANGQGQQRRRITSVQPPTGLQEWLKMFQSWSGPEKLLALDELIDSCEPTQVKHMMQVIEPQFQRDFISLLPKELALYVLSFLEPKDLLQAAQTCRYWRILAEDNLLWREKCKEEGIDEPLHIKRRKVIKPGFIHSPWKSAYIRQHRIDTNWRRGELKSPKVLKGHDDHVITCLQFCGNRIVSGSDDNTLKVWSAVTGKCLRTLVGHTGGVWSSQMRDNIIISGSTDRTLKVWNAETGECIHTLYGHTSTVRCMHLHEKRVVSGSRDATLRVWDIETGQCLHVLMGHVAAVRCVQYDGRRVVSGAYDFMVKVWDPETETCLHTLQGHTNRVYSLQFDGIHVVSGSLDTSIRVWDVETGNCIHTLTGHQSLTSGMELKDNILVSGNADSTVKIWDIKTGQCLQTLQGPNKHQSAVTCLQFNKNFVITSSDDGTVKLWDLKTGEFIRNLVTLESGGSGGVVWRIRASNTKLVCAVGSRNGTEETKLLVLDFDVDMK
TEAD-YAP block: TEAD-YAP interaction inhibition, primary screen, TEAD-YAP interaction inhibitor project, luminescence, HEK-TIYL cells | TEAD-Gal4/YAP UAS-luciferase luminescence | AID 1259422, 2018 | inhibition, % at 9.12 µM | 1.4% of 640,000 active; in the data active = inhibition above about 32%
GPR151 ag: activators of human GPR151, primary screen, cell-based, PathHunter beta-arrestin, luminescence | 1% of 650,000 active | AID 1508602, 2020 | PathHunter beta-arrestin GPR151 cells | activation, % at 11.2 µM; in the data active = activation above about 4.9%
MITF primary: MITF inhibitors, primary screen, biochemical, AlphaScreen, human | Microphthalmia-associated transcription factor (Homo sapiens), O75030 | AlphaScreen MITF homodimerization, bead proximity signal | inhibition, % at 2.6 µM | 0.91% of 650,000 active | AID 1259374, 2018; in the data active = inhibition above about 50%
Hits are given with their value; – = inactive; · = not tested or not shown.

SMILES | FBW7 activator | TEAD-YAP block | GPR151 ag | MITF primary
CCOc1cc(N2CCN(C(=O)c3ccc(OC)c(OC)c3)CC2)nc(C)n1 | – | – | – | –
COc1ccc2c(c1)C(=NO)c1cc(OC)ccc1-2 | – | – | – | –
C/C(=N\Nc1nc2ccccc2[nH]1)c1ccccc1Cl | – | – | – | –
Nn1c(SCc2cc(=O)n3c(n2)sc2ccccc23)nnc1C1CC1 | – | – | – | –
COc1ccc(/C(C)=N\NC(=O)c2ccccc2O)c(OC)c1 | – | 85.2 | – | –
O=C(Nc1ccc(Cl)cn1)C1CCCO1 (stereo unspecified) | – | – | – | –
COc1cc(Br)cc(C=Nc2ccc3[nH]ncc3c2)c1O | – | – | – | –
COc1ccc(S(=O)(=O)N2c3ccc(C)cc3C(C)=CC2(C)C)cc1 | – | 62 | – | –
Cc1ccc(N2C(=O)C3C4c5ccccc5C(C=O)(c5ccccc54)C3C2=O)cc1[N+](=O)[O-] (stereo unspecified) | – | 34.3 | – | –
Cc1cnc(Nc2nc3ccccc3n2C)nc1NCc1ccccc1 | – | 42.3 | – | –
CCc1nc2sc(C(=O)c3ccc4c(c3)OCO4)c(N)c2cc1C | – | 40 | – | –
CC(=O)Nc1ccc(Nc2nc(-c3c(C)nc4cc(C)ccn34)cs2)cc1 | – | 57 | – | –
O=C(Nc1nc(-c2ccc3ccccc3c2)cs1)c1cc([N+](=O)[O-])ccc1Cl | – | 37 | – | –
CNC(=O)c1ccccc1Nc1cc(Nc2ccc(N3CCOCC3)cn2)ncc1C(F)(F)F | – | 85.6 | – | –
N#Cc1cc(N)cnc1Nc1ccccc1 | – | – | – | –
O=C(Cc1ccccc1)NC(c1ccco1)c1ccc2cccnc2c1O (stereo unspecified) | – | – | – | –
Cc1cc(C)n2nc(C(=O)N/N=C/c3cc(Cl)ccc3O)nc2n1 | – | – | – | 55.9
COc1ccc(C2C(C(=O)N3CCC(C)CC3)c3cc(OC)c(OC)cc3C(=O)N2C)cc1OC (stereo unspecified) | – | – | – | –
O=[N+]([O-])c1cccc(CN2CCN(Cc3cc(Br)ccc3O)CC2)c1 | – | – | – | 65.3
Cc1ncc(Cc2ccccc2)c(C2CCCN(C(=O)C[C@@H]3C[C@@H](C)NC(=S)N3)C2)n1 (stereo partly specified) | – | – | – | –
COc1cccc(C(=O)/C=C/Nc2ccc(N(C)C)cc2)c1 | – | – | – | –
CCCCC(C(=O)O)N1C(=O)/C(=C\c2ccco2)SC1=S (stereo unspecified) | – | – | – | –
Cc1ccc(OCC(=O)NC(=S)Nc2ccccn2)c(Br)c1 | – | 88 | – | –
CCOC(=O)CSc1nc2cc(C(=O)N3CCN(C)CC3)ccc2c(=O)n1Cc1ccccc1 | – | – | – | –
O=C(Nc1ccc(O)cc1)c1c(O)c2c([nH]c1=O)CCCC2 | – | 68.3 | – | –
SMILES | FBW7 activator | TEAD-YAP block | GPR151 ag | MITF primary
COc1ccc(/C(C#N)=C/c2ccc3c(c2)OCO3)cc1OC | – | 37 | – | –
COc1ccc(C(=O)Oc2cc3c4c(c2)C(C)=CC(C)(C)N4C(=O)C3=O)cc1OC | – | – | – | –
Oc1ccc(C2=Nn3c(nnc3-c3ccccc3Cl)SC2)cc1O | – | 63 | – | –
O=C(O)c1ccc(N=c2oc3cc(O)ccc3cc2C(=O)Nc2ccccc2)cc1 | – | – | – | –
CC(C)Cn1c(=O)c(C(=O)Nc2ccc(Cl)cc2)c(O)c2ccccc21 | – | – | – | –
CC1CC(=O)c2cnc(N3CCN(Cc4ccccc4)CC3)nc2C1 (stereo unspecified) | – | – | – | –
O=C(O)C(=O)/C(=C\c1ccccc1)c1ccc2ccccc2n1 | – | – | – | –
C=CCNCCC1CCC(=O)N1Cc1ccccc1C (stereo unspecified) | – | – | – | –
O=C(N/N=C/c1ccc(O)cc1O)c1ccc[n+](CCO)c1 | – | – | – | 101.5
O=C(O)CCC/C=C\C[C@@H]1CO[C@H](C(F)(F)F)O[C@@H]1c1ccccc1O | 2.2 | · | – | –
Cc1onc(-c2ccccc2Cl)c1C(=O)Nc1sc2c(c1C#N)CCCC2 | – | – | – | –
COc1cccc(-c2nnc3sc(CN4CCCCC4)cn23)c1 | – | 48 | – | –
CCCC(=O)N(c1ccc2oc(C)c(C(=O)OCC)c2c1)S(=O)(=O)c1ccc(Cl)cc1 | – | – | – | –
COc1ccc2c(c1)CCC2C(=O)Nc1cc(Nc2ccccc2C(N)=O)ccn1 (stereo unspecified) | – | – | – | –
